# Experimental data: PubChem BioAssay (NCI)
# Compounds without any hit were thinned out: in the full panel of roughly 79,000, 15% have a hit. Unmarked numbers belong to inactive results. Activity calls are given as the source filed them. Rule as the data show it: active = growth inhibition above about 70%; inactive = the rest.
# What was measured:
# [1] = NCI Yeast Anticancer Drug Screen. Data for the rad50 strain (AID 155);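 also: 0% = growth of vehicle-only cultures of the same strain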; details: S. cerevisiae rad50 strain growth inhibition; at 50.0 µM; hits give high values
# Method in brief: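 Vehicle-treated cultures provide the reference for the growth inhibition reported for compound-exposed, repair-deficient yeast.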
# [2] = NCI Yeast Anticancer Drug Screen. Data for the mec2-1 strain (AID 157); details: S. cerevisiae mec2-1 strain, at 50.0 µM, hits give high values
# Method in brief: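 Each compound was tested on mec2-1 yeast, a strain altered in DNA damage repair or cell cycle control. Growth inhibition is reported relative to vehicle.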
# [3] = NCI Yeast Anticancer Drug Screen. Data for the sgs1 mgt1 strain (AID 161);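 also: 0% = growth of cultures given vehicle only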; details: S. cerevisiae sgs1 mgt1 strain, at 50.0 µM, hits give high values
# Method in brief: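 Genetically altered yeast, compound exposure, growth inhibition relative to vehicle.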
# [4] = NCI Yeast Anticancer Drug Screen. Data for the bub3 strain (AID 167); details: S. cerevisiae bub3 mutant strain, at 50.0 µM, hits give high values
# Method in brief: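 Mutant yeast screening strain plus compound; vehicle-treated cultures serve as the 0% inhibition reference.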
# [5] = NCI Yeast Anticancer Drug Screen. Data for the mlh1 rad18 strain (AID 175); details: S. cerevisiae mlh1 rad18 strain growth inhibition; at 50.0 µM; hits give high values
# Method in brief: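 Inhibition values reflect reduced growth of mutant yeast versus vehicle-treated controls following compound exposure; the mutations affect DNA damage repair.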
# [6] = NCI Yeast Anticancer Drug Screen. Data for the cln2 rad14 strain (AID 165);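 also: 0% = growth equal to vehicle treated cultures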; details: S. cerevisiae cln2 rad14 strain, at 50.0 µM, hits give high values
# Method in brief: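 Test compounds were added to cln2 rad14 yeast cultures; inhibition of growth was then determined by comparison with vehicle treatment.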
SMILES,growth inhibition [1],growth inhibition [2],growth inhibition [3],growth inhibition [4],growth inhibition [5],growth inhibition [6]
Nc1ccc(C2SCC(=O)N2NS(=O)(=O)c2cccc(C(=O)O)c2)cc1 (centres undefined),-21.3%,-24.1%,6.8%,-46.2%,-54.5%,–
C/C(=N/NC(N)=O)C1C2CC3C(C2Cl)C31 (centres undefined),21.4%,-15.3%,-15.1%,4.7%,-2.4%,–
O=c1c(Br)c(-c2ccccc2Br)[nH]c2ccccc12,-1.25%,13.7%,11.3%,-3.45%,-13.9%,–
O=c1[nH]cnc2sc3c(c12)CCC3,30.6%,6.9%,14.2%,3.1%,1.55%,–
COc1ccc(COC(=O)NNC(=O)C2CSC(c3ccccc3)N2C(C)=O)cc1 (centres undefined),-23.4%,6.75%,-15.8%,-8.9%,-10.3%,–
Fc1ccc(F)c(C2SCc3nc4ccccc4n32)c1 (centres undefined),19.4%,19.1%,33.1%,16.6%,24.6%,–
NCCSCCC(=O)O,-0.25%,-12.1%,-36.9%,-28.4%,-22.6%,–
CCOC(=O)C(/C=N\c1[nH]ncc1C#N)=C(/C(=O)OCC)c1ccc(O)cc1,4.55%,5.9%,-13.7%,-3%,15.4%,–
O=C(c1ccc(Cl)cc1)C(c1ccccc1)N1CCCCC1 (centres undefined),2.05%,-8.15%,-0.1%,-1.6%,6.85%,–
Cc1ccnc(N(C)CCN2CCCCC2)c1,2.75%,8.15%,7.3%,12.4%,-20.8%,–
CC1[C@@H]2CC=C3[C@H]4CCC5Cc6nc7c(nc6C[C@@]5(C)C4CC(=O)[C@]32CO[C@]12OC(C)(C)CC2O)CC1CC[C@@H]2C3=C[C@H]4O[C@@]5(O[C@@](C)(CO)C[C@@H]5O)C(C)[C@@]4(O)[C@]3(C)[C@@H](O)CC2[C@]1(C)C7 (some centres undefined),37.5%,40.9%,90.7% (active),47%,40.1%,–
COc1nsc2ccc(C(C)C(N)=O)cc12 (centres undefined),-35.5%,3.8%,-9.1%,–,-4.4%,-22.4%
OCCN1CCN(C2=Nc3cccnc3Nc3cscc32)CC1,-41.2%,-1.15%,-22.6%,-5.05%,-8.75%,–
CC(=O)/C=c1\[nH]/c(=C\C=C\c2ccccc2)c(=O)n1/C=C1\C(=O)Oc2ccccc2C1=O,-39.4%,7.1%,4.6%,-18.1%,-46%,–
NC(=O)Nc1cccc(C(=O)O)c1C(=O)O,-29.4%,-13.2%,-18.1%,-13.1%,-28.4%,–
CCOC(=O)CCC(NC(=O)N1CCN(c2c(C)nc(C)[nH]c2=O)CC1)C(=O)OCC (centres undefined),11.6%,-0.1%,10.6%,12.7%,18.6%,–
COC(=O)c1c(-c2ccc3c(c2)OCO3)cn(C)c1C,5.7%,1.85%,24.6%,7.55%,–,–
C#CC(O)C(CC)CCCC (centres undefined),-11.1%,-46.5%,-14.7%,-12.8%,13.8%,–
CCCCOC(=O)c1c2nc3c(C(=O)OCCCC)ccc(C)c3oc-2c(C)c(=O)c1NC(C)=O,19.4%,5.1%,6.95%,-5.3%,5.2%,–

SMILES,growth inhibition [1],growth inhibition [2],growth inhibition [3],growth inhibition [4],growth inhibition [5],growth inhibition [6]
CCCC1(c2ccccc2)CNC(=O)NC1,-3.8%,19.5%,1.8%,–,-2.95%,-9%
CC(C)SC1SCC2C(=O)N(C)C3(CC3C)C(=O)OCC(NC(=O)c3nc4ccccc4cc3O)C(=O)NC(C)C(=O)N(C)C1C(=O)N(C)C1(CC1C)C(=O)OCC(NC(=O)c1nc3ccccc3cc1O)C(=O)NC(C)C(=O)N2C (centres undefined),70.4% (active),68%,78% (active),78.8% (active),81.2% (active),–
C1CCC2(CC1)OCCS2,24.6%,1.6%,11.2%,-1.45%,6.15%,–
O=C(O)c1cc2ccc(Cl)cc2c2cc(C(F)(F)F)ccc12,2.25%,27.8%,27.2%,27.2%,53.7%,–
O=S(=O)(Oc1ccc(Cl)cc1)c1ccc(Br)cc1,10.7%,32.7%,47.1%,39.4%,25.3%,–
Clc1ccc2c(c1)N(C1CCCN(Cc3ccccc3)C1)c1ccccc1S2 (centres undefined),45.5%,7.65%,35.1%,43.7%,47%,–
CCCC(=O)c1c(C)cc(C)cc1C,-6.6%,-19.7%,-24.4%,-7.55%,11.1%,–
CC(=O)N[N+](C)(C)C,-20%,-39.2%,11.5%,1.2%,7.9%,–
NCCN1CCOCC1,7.95%,-3%,-11.9%,-5.25%,7.8%,–
Cc1onc(-c2c(F)cccc2Cl)c1-c1ncc(-c2ccc(Cl)cc2)o1,3.05%,3.3%,29.4%,29.8%,16.4%,–
CC(N)CCC(=O)O (centres undefined),-16.1%,-27.4%,-15.7%,–,-31%,-27.2%
Cc1ccc(C2(C)CC[C@@H]3C[C@@]32C)c(O)c1 (some centres undefined),91.2% (active),93.8% (active),93.5% (active),92.7% (active),91.8% (active),–
C=CCOc1cc2c(cc1C(C)c1ccc(OCC)c(C)c1)OCO2 (centres undefined),4.35%,-8.95%,-4.85%,7.15%,-1.6%,–
CCOCCOCCOC12C(=O)C(Cl)=C(Cl)C(=O)C13C1CC2C(Cl)C13 (centres undefined),99.4% (active),99.5% (active),98.9% (active),98.7% (active),98.2% (active),–
CCCCCCCCCCCCCCCCCC(=O)OCC(O)CO (centres undefined),-2.85%,-16.8%,–,-0.45%,7%,7.2%
CC(=O)Nc1cscc1NC(C)=O,-3.8%,-10.7%,–,16.9%,-9.5%,-0.2%
CC(=O)C[n+]1ccccc1Sc1ccc(Cl)cc1,12.6%,-9.25%,–,3.55%,56.7%,19.1%
COc1cc([C@@H]2c3cc4c(cc3[C@H](O)[C@H]3COC(=O)[C@@H]23)OCO4)cc(OC)c1OC,2.55%,4.2%,–,7.15%,16.2%,5.7%
COc1ccc(NC(=S)c2ccoc2C)cc1CC(=O)OC(C)C,17.4%,18.4%,–,37.9%,-18.7%,13.2%
